Results taken from the supplement of paper PMC3334620.
In all, about 33,000 sequences were measured (“E-score (-0.5 to 0.5)”: median about -0.054, highest 2% from about 0.35 on). The entries come from a sample that favours the highest values as a whole.

What follows are sequences tested against T1, Stb5 (UniProt P38699) (assay: PBM E-score (8-mer binding enrichment) (E-score (-0.5 to 0.5)); higher = stronger / more preferred TF binding). Details: protein concentration: 200 nM; construct: GST-full length.
T1 sequence: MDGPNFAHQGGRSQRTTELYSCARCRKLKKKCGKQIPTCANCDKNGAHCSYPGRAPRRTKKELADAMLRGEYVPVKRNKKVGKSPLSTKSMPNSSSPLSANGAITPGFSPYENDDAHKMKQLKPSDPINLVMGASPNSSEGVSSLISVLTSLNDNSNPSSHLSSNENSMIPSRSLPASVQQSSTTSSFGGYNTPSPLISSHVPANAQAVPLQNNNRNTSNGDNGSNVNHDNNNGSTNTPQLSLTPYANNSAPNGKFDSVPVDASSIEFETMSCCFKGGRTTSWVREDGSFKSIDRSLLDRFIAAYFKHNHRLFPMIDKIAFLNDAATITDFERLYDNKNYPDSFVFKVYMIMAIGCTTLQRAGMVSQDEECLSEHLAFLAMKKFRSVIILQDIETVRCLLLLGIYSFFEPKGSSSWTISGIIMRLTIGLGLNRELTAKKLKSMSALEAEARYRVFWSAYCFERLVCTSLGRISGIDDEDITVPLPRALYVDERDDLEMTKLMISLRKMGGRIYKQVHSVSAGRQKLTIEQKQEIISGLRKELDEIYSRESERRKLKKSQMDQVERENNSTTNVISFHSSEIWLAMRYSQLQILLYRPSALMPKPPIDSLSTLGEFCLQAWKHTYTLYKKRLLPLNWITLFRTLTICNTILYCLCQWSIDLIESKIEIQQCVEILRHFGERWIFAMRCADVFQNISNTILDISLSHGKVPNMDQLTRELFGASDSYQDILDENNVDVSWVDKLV
Procedure, shortened: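 GST-tagged yeast TFs (full-length or DNA-binding domain) were made by PURExpress in vitro transcription/translation and applied at about 100-200 nM to universal all-10-mer Agilent arrays. The arrays were made double-stranded by primer extension, on fresh or once-stripped slides. Bound protein was detected with fluorescent anti-GST, and scans were normalised with masliner. Each ungapped eight-base word, pooled with its reverse complement, received an E-score (modified Wilcoxon-Mann-Whitney statistic) from the Universal PBM Analysis Suite.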

Compared with GGCGGGGA, GGCGGGAA is lower in “PBM E-score” value: 0.366 for the first, 0.287 for the second.

First: GCGGGGGA
Second: CGCGGGGA
The “PBM E-score” value of the first is lower: 0.261 for the first, 0.305 for the second.

Going from AGCGGGAA to AGCGGGGG, the “PBM E-score” value falls from 0.357 to 0.277.

Going from CTCGGGGA to AGCGGGAT, the “PBM E-score” value rises from 0.0793 to 0.25.

Going from AGCGGGGA to ATCGGGGA, the “PBM E-score” value falls from 0.375 to 0.307.

First: GTCGGGGA
Second: GTAGGCAA
The “PBM E-score” value of the first is higher: 0.382 for the first, -0.246 for the second.

First: AATCTCCT
Second: GGGCAGTA
The “PBM E-score” value of the first is higher: -0.0106 for the first, -0.0652 for the second.

Going from ACCAAACG to AGATCCAC, the “PBM E-score” value falls from 0.0282 to -0.00803.

Going from GAACGTTC to CCGTTACC, the “PBM E-score” value rises from -0.114 to 0.19.

First: CAGAGTAC
Second: CGTTTGGC
The “PBM E-score” value of the first is lower: -0.0917 for the first, 0.0428 for the second.

Compared with ACGATTAT, CCCGAGAC is higher in “PBM E-score” value: 0.0316 for the first, 0.146 for the second.

Compared with CGGATTAA, ATCGGGCC is higher in “PBM E-score” value: 0.231 for the first, 0.297 for the second.

First: ATCGGGGC
Second: ATCGGGGG
The “PBM E-score” value of the first is higher: 0.356 for the first, 0.289 for the second.

Going from CGCGGGGC to AGCGGGGC, the “PBM E-score” value rises from 0.321 to 0.356.

First: AGCGGGCC
Second: CCCATATA
The “PBM E-score” value of the first is higher: 0.23 for the first, 0.0651 for the second.

First: ATAAACGA
Second: AGCCCAAA
The “PBM E-score” value of the first is lower: 0.0369 for the first, 0.106 for the second.

Compared with ACCGACCA, ACCGACCG is higher in “PBM E-score” value: 0.332 for the first, 0.346 for the second.

Going from CCCGACCC to CCCGACCG, the “PBM E-score” value rises from 0.247 to 0.355.

Going from GCCGACCC to ACCGACCC, the “PBM E-score” value rises from 0.267 to 0.361.

Going from AACACTAA to TGTGGGAA, the “PBM E-score” value falls from -0.111 to -0.16.

First: GCCTAGTA
Second: AAAATCCG
The “PBM E-score” value of the first is lower: -0.0419 for the first, 0.345 for the second.

Compared with AGCCCCCG, CGCCCCGC is higher in “PBM E-score” value: 0.173 for the first, 0.325 for the second.

Going from GGCCCCGA to AGCCCCGA, the “PBM E-score” value rises from 0.23 to 0.397.

Compared with AGCCCCGC, AGCCCGGG is lower in “PBM E-score” value: 0.421 for the first, 0.189 for the second.

First: CGCCCCGA
Second: AGCCCCCC
The “PBM E-score” value of the first is higher: 0.328 for the first, -0.282 for the second.

Going from AGCCCCGG to AAGGTGAT, the “PBM E-score” value falls from 0.404 to 0.117.

Compared with AGAGGTAC, CCTGATCC is higher in “PBM E-score” value: -0.205 for the first, -0.125 for the second.

Compared with CCCATGGG, GGTTGGAC is higher in “PBM E-score” value: -0.194 for the first, -0.0385 for the second.

Compared with CGCCTGTC, ACTACAGT is lower in “PBM E-score” value: -0.0556 for the first, -0.24 for the second.

First: CTCGGACA
Second: GACGGACA
The “PBM E-score” value of the first is lower: 0.233 for the first, 0.372 for the second.

First: GCCGGACA
Second: CACGGACA
The “PBM E-score” value of the first is higher: 0.401 for the first, 0.211 for the second.

Going from GACGGACC to CCCGGACA, the “PBM E-score” value falls from 0.316 to 0.315.

First: CTCGGATA
Second: ATCGGATA
The “PBM E-score” value of the first is lower: 0.0597 for the first, 0.19 for the second.

First: TCCGGACA
Second: GTCGGATA
The “PBM E-score” value of the first is lower: 0.259 for the first, 0.371 for the second.

First: GTCGGACA
Second: GTCGGAAA
The “PBM E-score” value of the first is higher: 0.385 for the first, 0.274 for the second.

First: TAAAACTA
Second: CACAAAAG
The “PBM E-score” value of the first is lower: -0.0104 for the first, 0.0345 for the second.

First: AGCTAACG
Second: CCTCCTAG
The “PBM E-score” value of the first is higher: 0.00522 for the first, -0.267 for the second.

First: ATGGCGAG
Second: CCAGCGCG
The “PBM E-score” value of the first is lower: -0.242 for the first, -0.0713 for the second.

First: AAACCTTT
Second: AGGCCCCA
The “PBM E-score” value of the first is higher: 0.0851 for the first, -0.255 for the second.

Going from GTCGGAGA to CGCGGAGA, the “PBM E-score” value falls from 0.373 to 0.287.

First: AGCGGAGA
Second: CTCGGAGA
The “PBM E-score” value of the first is higher: 0.236 for the first, 0.136 for the second.

Compared with ATCGGAGA, GGCGGAGA is higher in “PBM E-score” value: 0.33 for the first, 0.388 for the second.

First: AAACAGAG
Second: CGGTCTAA
The “PBM E-score” value of the first is lower: -0.197 for the first, 0.23 for the second.

Going from CCACTACG to CCATAACG, the “PBM E-score” value falls from -0.0468 to -0.0562.

First: AACATATT
Second: CGGTGTGA
The “PBM E-score” value of the first is lower: -0.109 for the first, 0.441 for the second.

Compared with CTGTGTCC, AGGTGTTG is lower in “PBM E-score” value: 0.136 for the first, -0.0336 for the second.

Going from AGGTGTGA to CGGTGTTC, the “PBM E-score” value rises from 0.00067 to 0.399.

First: CCGTGTTC
Second: AGGTGTTC
The “PBM E-score” value of the first is higher: 0.137 for the first, -0.101 for the second.

Going from AGGTGTCC to AGGTGTTA, the “PBM E-score” value rises from -0.164 to 0.381.

Compared with GGGTGTTA, CGGTGTCC is higher in “PBM E-score” value: 0.25 for the first, 0.369 for the second.

Compared with CGGTGTGC, AATCTGCA is lower in “PBM E-score” value: 0.219 for the first, -0.273 for the second.

Going from AAAGGCCT to ACTCTGTG, the “PBM E-score” value rises from -0.115 to -0.0679.

First: TATAGGCA
Second: ATGATGCA
The “PBM E-score” value of the first is lower: -0.262 for the first, -0.187 for the second.

Compared with CACCAGCG, ACAAAGAG is lower in “PBM E-score” value: -0.06 for the first, -0.148 for the second.

Compared with CGGTGTCA, AGGTGTCA is lower in “PBM E-score” value: 0.471 for the first, 0.12 for the second.

Going from GGGTGTCA to GGGTGTAA, the “PBM E-score” value rises from -0.073 to 0.251.

First: CGGTGTAA
Second: CGGTGTAG
The “PBM E-score” value of the first is higher: 0.438 for the first, 0.323 for the second.

First: TCGGAAGA
Second: ATATGAAA
The “PBM E-score” value of the first is higher: 0.142 for the first, -0.119 for the second.

First: ATTCGAGG
Second: TACGCAGA
The “PBM E-score” value of the first is higher: 0.0182 for the first, -0.163 for the second.

Compared with CGACCCGA, CAACGCCG is higher in “PBM E-score” value: 0.117 for the first, 0.318 for the second.

Going from AGACGCCG to AAACGCCA, the “PBM E-score” value falls from 0.399 to -0.046.

Going from AAACGCCG to AGACGCCC, the “PBM E-score” value falls from 0.449 to 0.0667.

Going from AGACGCCA to CGCTAGAG, the “PBM E-score” value rises from -0.181 to 0.0369.

Compared with AACATCGC, GTGGTCAA is lower in “PBM E-score” value: 0.0424 for the first, -0.291 for the second.

Compared with AACTCCGG, TACTCCGA is lower in “PBM E-score” value: 0.436 for the first, 0.234 for the second.

Going from CACTCCGA to AACTCCCT, the “PBM E-score” value falls from 0.242 to -0.0261.

First: AACTCCGT
Second: AACTCCAT
The “PBM E-score” value of the first is higher: 0.444 for the first, 0.144 for the second.

First: GACTCCGC
Second: AACTCCGC
The “PBM E-score” value of the first is lower: 0.333 for the first, 0.438 for the second.

First: AACTCCGA
Second: CACTCCGG
The “PBM E-score” value of the first is higher: 0.463 for the first, 0.219 for the second.

Compared with AACTCCCG, CACTCCGC is higher in “PBM E-score” value: 0.248 for the first, 0.307 for the second.

First: AGATCAAG
Second: ATTAGTCC
The “PBM E-score” value of the first is lower: -0.211 for the first, 0.248 for the second.

First: CATATCAC
Second: TGCTGCAA
The “PBM E-score” value of the first is higher: 0.0389 for the first, -0.177 for the second.

Compared with CCAGAACG, ATTCAAAG is lower in “PBM E-score” value: -0.0165 for the first, -0.12 for the second.

Compared with GCGCGAAA, AAGAGTGA is lower in “PBM E-score” value: 0.0664 for the first, -0.258 for the second.

First: ACAGACGT
Second: CCCCTCAC
The “PBM E-score” value of the first is higher: -0.141 for the first, -0.231 for the second.

First: TGGTACCA
Second: AGGTACTA
The “PBM E-score” value of the first is lower: -0.0919 for the first, 0.16 for the second.

Going from CGGTACTA to GGGTACCA, the “PBM E-score” value falls from 0.474 to -0.157.

Going from GGGTACTA to CGGTACCA, the “PBM E-score” value rises from -0.0611 to 0.39.

Going from AATGTGCC to ATCAAAGA, the “PBM E-score” value falls from 0.145 to -0.248.

Going from CAGCAGGA to AGTCTCCG, the “PBM E-score” value rises from -0.194 to 0.264.

First: AAGAACAT
Second: ATAACACG
The “PBM E-score” value of the first is lower: -0.0596 for the first, -0.0233 for the second.

Compared with CTAACACC, ATAACACA is lower in “PBM E-score” value: 0.401 for the first, -0.107 for the second.

Compared with CCAACACC, CTAACACA is lower in “PBM E-score” value: 0.119 for the first, -0.0526 for the second.

First: ATAACACC
Second: GAATCCTC
The “PBM E-score” value of the first is higher: 0.461 for the first, -0.239 for the second.

First: CGCGTTCC
Second: ATTCCTTC
The “PBM E-score” value of the first is higher: 0.0249 for the first, -0.0881 for the second.

Compared with GCCCTTAA, CCCTGGCG is lower in “PBM E-score” value: 0.191 for the first, 0.114 for the second.
